This is an account of results in PubChem BioAssay.

Assay [1] concerns TRPC4 beta (transient receptor potential cation channel C4), mouse. Briefly: activators of mouse TRPC4 channel, confirmation, cell-based, Fluo4 calcium, HEK293 TRPC4beta/mu-opioid, duplicates, 10 µM (AID 2426). The settings on record: Fluo4 calcium fluorescence, at 10 µM; stronger effect = higher value.
In assay [2] the test system is transient receptor potential cation channel C4 beta (TRPC4), mouse. Briefly: activators of mouse TRPC4 channel, confirmation, cell-based, second round, Fluo4, HEK293 TRPC4beta/mu-opioid, 1 µM (AID 2461;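 active means primary screen active and over 50% activation in each of two duplicate runs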). The settings on record: Fluo4 calcium fluorescence, at 1 µM; stronger effect = higher value.
Assay [3] deals with TRPC4 (transient receptor potential cation channel C4 beta), mouse. Briefly: positive allosteric modulators of mouse TRPC4, confirmation, cell-based, second round, Fluo-4, HEK293 TRPC4beta/mu-opioid, 1 µM (AID 2554;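 active means primary screen hit whose fluorescence ratio, in both repeats, exceeds the weak agonist control mean by 3 SD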). The settings on record: DAMGO EC20, Fluo-4 calcium flux, at 1 µM; stronger effect = higher value.
For assay [4], the system named is TRPC4 beta (transient receptor potential cation channel C4), mouse. Briefly: positive allosteric modulators of mouse TRPC4, confirmation, cell-based, Fluo-4, HEK293 TRPC4beta/mu-opioid (AID 2555;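 active means primary screen hit whose calcium fluorescence ratio, in both repeats, exceeds the weak agonist control mean by 3 SD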). The conditions noted are these: DAMGO EC20, Fluo-4 calcium flux, at 10 µM; stronger effect = higher value.
In assay [5] the target is Short transient receptor potential channel 4 (Mus musculus) (UniProt Q9QUQ5). The assay is described as follows: inhibitors of mouse TRPC4 channel, confirmation, cell-based, Fluo4, HEK293 TRPC4beta/mu-opioid (AID 2636;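 active means calcium signal cut by more than 3 SD below the full-agonist control yet still positive, in both repeats and the earlier primary screen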). The conditions noted are these: DAMGO, Fluo4 calcium flux, at 10 µM; stronger effect = higher value.
Short transient receptor potential channel 4 (Mus musculus), sequence (Q9QUQ5 whole entry, looked up): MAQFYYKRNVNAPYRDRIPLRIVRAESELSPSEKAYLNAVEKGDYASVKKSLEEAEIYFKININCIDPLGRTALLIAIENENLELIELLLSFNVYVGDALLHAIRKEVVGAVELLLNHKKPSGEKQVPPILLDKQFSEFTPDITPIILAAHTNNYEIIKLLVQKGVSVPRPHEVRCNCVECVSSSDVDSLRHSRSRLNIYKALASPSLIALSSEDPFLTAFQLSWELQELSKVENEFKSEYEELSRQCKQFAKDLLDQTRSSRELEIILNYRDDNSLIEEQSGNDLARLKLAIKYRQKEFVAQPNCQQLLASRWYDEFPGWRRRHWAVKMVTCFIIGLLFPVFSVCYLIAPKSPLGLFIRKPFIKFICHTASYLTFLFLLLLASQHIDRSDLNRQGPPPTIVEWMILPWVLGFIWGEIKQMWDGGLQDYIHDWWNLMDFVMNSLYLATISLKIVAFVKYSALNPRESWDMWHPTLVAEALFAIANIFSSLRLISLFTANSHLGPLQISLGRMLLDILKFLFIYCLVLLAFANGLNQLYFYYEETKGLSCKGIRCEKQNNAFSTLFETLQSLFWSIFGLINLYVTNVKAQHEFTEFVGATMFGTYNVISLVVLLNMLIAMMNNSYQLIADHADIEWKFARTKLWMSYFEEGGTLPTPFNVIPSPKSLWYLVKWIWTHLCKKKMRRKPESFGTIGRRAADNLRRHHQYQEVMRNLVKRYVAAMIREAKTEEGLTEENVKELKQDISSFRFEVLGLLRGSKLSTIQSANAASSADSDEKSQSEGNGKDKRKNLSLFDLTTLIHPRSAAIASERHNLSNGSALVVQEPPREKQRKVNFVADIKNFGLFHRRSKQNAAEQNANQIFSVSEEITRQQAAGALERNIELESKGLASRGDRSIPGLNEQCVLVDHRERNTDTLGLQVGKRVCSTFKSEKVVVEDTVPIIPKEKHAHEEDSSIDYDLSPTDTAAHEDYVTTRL
The target is the same in assay [6]. The assay is described as follows: inhibitors of mouse TRPC4 channel, confirmation, cell-based, second round, Fluo4, HEK293 TRPC4beta/mu-opioid, 1 µM (AID 2637;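 active means calcium signal ratio cut to more than 3 SD under the fully stimulated control mean yet still positive, in both repeats and the primary screen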). The conditions noted are these: Fluo4 calcium flux, DAMGO, at 1 µM; stronger effect = higher value.
The target is the same in assay [7]. Briefly: mouse TRPC4 channel activators, dose response, cell-based, HEK293 TRPC4/mu-opioid, Fluo-4 calcium (AID 434937;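 active means primary screen activator hit with a dose response curve and TRPC4 channel activation at any tested dose; inactive means no activation, no dose response, or not a primary hit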).
For assay [8] the target is unchanged. Briefly: TRPC4 positive allosteric modulators, dose response, cell-based, HEK293 TRPC4/mu-opioid, Fluo-4 calcium, EC20 DAMGO (AID 434941;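 active means earlier screen potentiator hit that boosts the TRPC4 ion channel at some dose, with a dose response; inactive means no potentiation, no dose response, or not a prior hit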;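 further: calcium entry triggered by an EC20 dose of DAMGO at the co-expressed mu-opioid receptor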).
The target is the same in assay [9]. The assay is described as follows: mouse TRPC4 channel inhibitors, dose response, cell-based, HEK293 TRPC4/mu-opioid, Fluo-4 calcium (AID 434942;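 active means primary screen inhibitor hit that blocks the TRPC4 channel at some tested dose, yielding a dose curve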).
Assay [10] deals with Short transient receptor potential channel 6 (Mus musculus) (UniProt Q61143). Briefly: inhibition of mouse TRPC6 channel, confirmation, selectivity assay for TRPC4 inhibitor project, cell-based, HEK293, membrane potential dye, duplicate (AID 434948;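 active means active in primary screen and both duplicates, each dropping signal beyond three positive-control SD with fluorescence still positive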). The settings on record: HEK293 TRPC6, membrane potential dye fluorescence, at 10 µM, stimulated with maximal-effect acetylcholine; stronger effect = higher value.
Short transient receptor potential channel 6 (Mus musculus), sequence (Q61143 whole entry, looked up): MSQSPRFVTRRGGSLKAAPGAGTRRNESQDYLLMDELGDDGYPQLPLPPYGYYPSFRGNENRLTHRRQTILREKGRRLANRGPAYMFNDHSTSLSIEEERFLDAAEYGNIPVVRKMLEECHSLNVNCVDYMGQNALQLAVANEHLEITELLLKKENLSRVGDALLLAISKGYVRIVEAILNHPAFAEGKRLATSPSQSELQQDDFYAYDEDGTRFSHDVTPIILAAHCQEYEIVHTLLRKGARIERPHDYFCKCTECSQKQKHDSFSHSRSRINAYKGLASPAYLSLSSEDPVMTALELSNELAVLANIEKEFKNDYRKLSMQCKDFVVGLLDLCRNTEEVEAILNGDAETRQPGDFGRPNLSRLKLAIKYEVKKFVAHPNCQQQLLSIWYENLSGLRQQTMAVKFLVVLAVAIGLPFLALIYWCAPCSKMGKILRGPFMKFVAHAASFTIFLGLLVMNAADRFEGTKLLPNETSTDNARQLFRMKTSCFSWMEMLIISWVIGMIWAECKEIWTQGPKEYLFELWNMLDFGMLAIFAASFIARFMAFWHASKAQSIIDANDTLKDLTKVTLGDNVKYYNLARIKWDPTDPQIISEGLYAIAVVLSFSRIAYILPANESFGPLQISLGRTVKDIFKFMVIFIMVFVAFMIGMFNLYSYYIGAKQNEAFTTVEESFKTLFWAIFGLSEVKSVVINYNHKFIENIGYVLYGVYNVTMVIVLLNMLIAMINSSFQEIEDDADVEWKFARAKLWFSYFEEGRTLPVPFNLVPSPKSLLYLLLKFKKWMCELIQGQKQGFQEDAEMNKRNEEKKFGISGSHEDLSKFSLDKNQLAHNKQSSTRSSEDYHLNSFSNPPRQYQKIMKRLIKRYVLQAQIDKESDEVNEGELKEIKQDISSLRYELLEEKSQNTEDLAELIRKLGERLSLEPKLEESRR

For assay [11] the target is unchanged. The assay is described as follows: activation of mouse TRPC6 channel, confirmation, selectivity assay for TRPC4 activator project, cell-based, HEK293, membrane potential dye, duplicate (AID 434950;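 active means membrane potential signal rise above negative control mean plus 3 SD in both duplicates, also active in the earlier TRPC4 screen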). The conditions noted are these: HEK293 TRPC6, membrane potential fluorescence, at 10 µM; stronger effect = higher value.
Assay [12] shares this target. Briefly: TRPC6 potentiation by TRPC4 potentiator hits, confirmation, selectivity assay for TRPC4 potentiator project, HEK293 cells, membrane potential dye, duplicate (AID 434952;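 active means compound raising the membrane signal above positive-control mean plus 3 SD in both repeats, and a primary screen hit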). The settings on record: HEK293 TRPC6, membrane potential dye fluorescence, at 10 µM, maximal acetylcholine added after compound; stronger effect = higher value.
Assay [13] has as its target Short transient receptor potential channel 4 (Mus musculus) (UniProt Q9QUQ5). The assay is described as follows: calcium flux activators in TRPC4/5HT1a cells, counter-screen for TRPC4 activator project, cell-based, second counter screen, HEK293 TRPC4/5HT1a, Fluo-4 (AID 434977;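 active means calcium signal rise above buffer-control mean plus 5 SD in both duplicates, and also a hit in the primary screen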). The settings on record: Fluo-4 calcium flux, at 10 µM; stronger effect = higher value.
A short description of assay [14]: calcium flux inhibitors in TRPC4/5HT1a cells, confirmation, counter-screen for TRPC4 inhibitor project, cell-based, second counter screen, HEK293 TRPC4/5HT1a, Fluo-4 (AID 434978;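 active means primary screen active whose calcium signal fell more than 3 SD beyond the full-serotonin control mean in both duplicate plates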;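 on outcome: serotonin given first at submaximal then at maximal dose after compound preincubation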). The conditions noted are these: Fluo-4 calcium flux, at 10 µM, serotonin added to trigger calcium flux; stronger effect = higher value.
Assay [15] concerns TRPC4 (mouse), co-expressed with 5HT1a in HEK293. Briefly: calcium flux potentiators in TRPC4/5HT1a cells, confirmation, counter-screen for TRPC4 potentiator project, cell-based, second counter screen, HEK293 TRPC4/5HT1a, Fluo-4 (AID 434979;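 active means signal rise over 3 SD above mean of control wells given weak agonist, in both repeats and first screen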). The conditions noted are these: Fluo-4 calcium flux, at 10 µM, serotonin added at its EC20 dose; stronger effect = higher value.
Assay [16] can be described thus: calcium flux activation in mu-opioid HEK293 cells, confirmation, counter-screen for TRPC4 activator project, cell-based, HEK293 mu-opioid receptor line (AID 449723;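 active means hit in primary screen, with calcium signal over 5 SD above buffer well mean in both duplicates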;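 further: counter screen cells carry the mu-opioid receptor alone and lack TRPC4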). The conditions noted are these: Fluo-4 calcium fluorescence, at 10 µM; stronger effect = higher value.
The nature of assay [17]: calcium flux enhancement in mu-opioid HEK293 cells, confirmation, counter-screen for TRPC4 allosteric potentiator project, cell-based, HEK293 mu-opioid receptor line (AID 449724;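 active means calcium signal rise more than 3 SD above the low-dose agonist control mean, in both duplicate plates and the primary screen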;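 further: HEK293 cells carrying mu-opioid receptor only with no TRPC4 channel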). The conditions noted are these: Fluo-4 calcium flux, at 10 µM, compound added before EC20 DAMGO stimulus; stronger effect = higher value.
The nature of assay [18]: thallium flux activation in parental CHO cells, counter-screen for KCNQ1 potentiator project (AID 493006;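 active means duplicate-averaged activation above buffer control mean plus 5 SD of those controls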;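 further: fluorescence ratio of max minus min over baseline after K+ and Tl+ depolarization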). The conditions noted are these: parental CHO-K1 cells, FluxOR thallium flux, at 10 µM; stronger effect = higher value.
Assay [19] has as its target Potassium voltage-gated channel subfamily KQT member 1 (Homo sapiens) (UniProt P51787). The assay is described as follows: KCNQ1 potassium channel potentiators, confirmation, FluxOR thallium flux, CHO cells, duplicates (AID 493007;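 active means potentiation averaged over duplicate wells exceeding buffer-only control mean by more than 3 SD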;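 further: 0% = buffer-only wells and 100% = R-L3 activator control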). The settings on record: KCNQ1 cell line, FluxOR thallium flux fluorescence, at 10 µM; stronger effect = higher value, % of reference activator effect, buffer zero.

For assay [20], the target named is Potassium voltage-gated channel subfamily KQT member 2 (Rattus norvegicus) (UniProt O88943). Briefly: rat KCNQ2 channel potentiation, selectivity assay for KCNQ1 potentiator project, KCNQ2-CHO-K1 cells (AID 493009;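 active means mean duplicate potentiation above the buffer control mean plus 5 SD of buffer wells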;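 further: assay conditions were tuned for KCNQ1 rather than KCNQ2 modulators; signal is max minus min fluorescence divided by baseline after thallium stimulus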). The conditions noted are these: FluxOR thallium flux fluorescence, at 10 µM; stronger effect = higher value, scaled: buffer 0, activator control 100.
Potassium voltage-gated channel subfamily KQT member 2 (Rattus norvegicus), sequence (O88943 whole entry, looked up): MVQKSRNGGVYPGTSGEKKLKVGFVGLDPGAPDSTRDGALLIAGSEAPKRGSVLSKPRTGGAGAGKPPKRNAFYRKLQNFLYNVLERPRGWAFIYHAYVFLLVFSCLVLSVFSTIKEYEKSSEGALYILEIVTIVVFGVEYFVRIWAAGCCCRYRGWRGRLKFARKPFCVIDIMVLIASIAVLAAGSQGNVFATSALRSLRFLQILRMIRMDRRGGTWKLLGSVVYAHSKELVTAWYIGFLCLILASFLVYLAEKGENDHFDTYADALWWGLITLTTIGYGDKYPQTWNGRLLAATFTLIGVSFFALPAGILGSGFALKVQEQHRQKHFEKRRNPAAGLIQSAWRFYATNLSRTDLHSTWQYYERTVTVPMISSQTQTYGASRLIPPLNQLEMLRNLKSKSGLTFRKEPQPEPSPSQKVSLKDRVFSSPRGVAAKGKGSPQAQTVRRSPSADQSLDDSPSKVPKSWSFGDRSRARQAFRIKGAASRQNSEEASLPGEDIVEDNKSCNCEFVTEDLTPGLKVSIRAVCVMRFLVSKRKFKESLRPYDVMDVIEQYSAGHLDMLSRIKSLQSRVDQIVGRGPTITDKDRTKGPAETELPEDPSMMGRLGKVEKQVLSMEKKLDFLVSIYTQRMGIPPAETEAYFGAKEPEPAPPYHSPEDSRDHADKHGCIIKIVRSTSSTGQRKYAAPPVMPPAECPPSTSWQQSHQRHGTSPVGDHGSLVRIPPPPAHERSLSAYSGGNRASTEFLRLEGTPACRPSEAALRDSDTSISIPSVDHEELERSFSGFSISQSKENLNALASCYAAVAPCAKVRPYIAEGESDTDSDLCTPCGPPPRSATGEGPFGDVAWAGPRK

For some assays here: Measured potencies and affinities stand elsewhere. The source made the active and inactive calls.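 How the source made its calls, unless noted: active means fluorescence ratio normalized to control raised more than 50% in primary screen plus both repeat runs; inactive means the rest.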

Potassium voltage-gated channel subfamily KQT member 1 (Homo sapiens), sequence (P51787 whole entry, looked up): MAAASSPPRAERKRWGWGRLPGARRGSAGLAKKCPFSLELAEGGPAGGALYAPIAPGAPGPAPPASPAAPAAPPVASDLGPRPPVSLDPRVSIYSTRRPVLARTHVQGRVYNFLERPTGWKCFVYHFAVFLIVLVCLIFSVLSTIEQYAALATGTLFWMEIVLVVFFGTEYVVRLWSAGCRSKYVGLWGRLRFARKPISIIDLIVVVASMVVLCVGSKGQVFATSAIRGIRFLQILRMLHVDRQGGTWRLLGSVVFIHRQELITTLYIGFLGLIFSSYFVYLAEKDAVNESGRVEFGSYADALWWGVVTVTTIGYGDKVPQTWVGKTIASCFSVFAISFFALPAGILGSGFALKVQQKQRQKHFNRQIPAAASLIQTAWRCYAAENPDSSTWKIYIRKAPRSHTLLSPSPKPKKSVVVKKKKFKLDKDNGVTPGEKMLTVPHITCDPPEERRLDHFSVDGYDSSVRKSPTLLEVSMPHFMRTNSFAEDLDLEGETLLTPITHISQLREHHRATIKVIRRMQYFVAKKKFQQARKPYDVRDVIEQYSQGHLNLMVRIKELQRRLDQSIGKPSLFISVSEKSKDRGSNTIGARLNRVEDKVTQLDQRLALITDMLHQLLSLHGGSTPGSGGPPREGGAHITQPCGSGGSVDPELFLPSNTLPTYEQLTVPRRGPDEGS

Consider `CCOC(=O)COc1cc(-n2c(=S)[nH]c3ccccc3c2=O)c(Cl)cc1Cl`, for which the result in [1], in assay [2], in assay [5], in [6], in [7] and in assay [8] was inactive. The outcome in [9], in [10], in [11], in [12], in assay [13] and in assay [14] was inactive. In addition, the result in assay [15], in assay [16] and in assay [17] was inactive. Further, the values for the potentiation in assay [3] and in assay [4] were 8% (active) and 21% (active), respectively.
`Cc1nn(-c2cc(C(F)(F)F)ccc2Cl)c2nc(C(Cl)(Cl)Cl)[nH]c(=O)c12`: the result in assay [1], in assay [2], in assay [3], in assay [4], in assay [5] and in assay [6] was inactive. Besides, the result in assay [7], in assay [8], in assay [9], in assay [10], in assay [11] and in [12] was inactive. Moreover, the result in assay [13], in assay [14], in assay [15], in assay [16] and in [17] was inactive. In assay [18], the activation was 191% (active). Also, the potentiation in [19] was 52.5% (active); in [20] it was 218% (active).
In the case of `O=S(=O)(NCCSc1nnc(-c2ccco2)n1-c1ccccc1)c1ccccc1`, the outcome in [1], in assay [2], in assay [3], in assay [4], in assay [5] and in [6] was inactive. Moreover, the outcome in [7], in assay [8], in [9], in assay [10], in [11] and in assay [12] was inactive. Moreover, the outcome in assay [13], in assay [14], in assay [15], in assay [16] and in assay [17] was inactive.
On to `Cc1ccc(Cn2c(=N)c(C(=O)NC3CCCCC3)cc3c(=O)n4ccccc4nc32)cc1`, for which the outcome in assay [1], in assay [2], in [3], in assay [5], in [6] and in assay [7] was inactive. The outcome in assay [8], in assay [9], in [10], in assay [11], in assay [12] and in assay [13] was inactive. In addition, the outcome in assay [14], in [15], in assay [16] and in [17] was inactive. Besides, the potentiation in assay [4] was 26% (active).
`CCCn1c(SCC(=O)N2c3ccccc3Sc3ccccc32)nc2c1c(=O)n(C)c(=O)n2C`: the outcome in [1], in assay [2], in assay [3], in [5], in assay [6] and in [7] was inactive. The result in assay [8], in assay [9], in [10], in assay [11], in [12] and in assay [13] was inactive. For the same molecule, the result in assay [14], in [16] and in [17] was inactive. The potentiation is 18% (active) in [4] and 45.1% (active) in assay [15].
For the molecule `O=C(CN1CCCCC1)Nc1ccccc1Oc1ccccc1`, the outcome in assay [1], in [2], in assay [3], in assay [4], in [6] and in assay [7] was inactive. For the same molecule, the outcome in [8], in assay [9], in [11], in assay [12], in [13] and in assay [15] was inactive. In addition, the result in [16] and in assay [17] was inactive. The inhibition in assay [5] is 92% (active); in assay [10], 33.5% (active); in [14], 31.5% (active).
For `COc1cc(NC(=O)CSc2ncnc3sc4c(c23)CCC(C)C4)c(C(=O)O)cc1OC` (stereo not given), the result in assay [1], in [2], in [3], in assay [4], in [6] and in assay [7] was inactive. In addition, the result in [8], in [9], in assay [10], in assay [11], in [12] and in assay [13] was inactive. The result in assay [14], in assay [15], in [16] and in [17] was inactive. Moreover, in assay [5], the inhibition is 91% (active). In addition, in [18], the activation is 450% (active). In addition, the potentiation in assay [19] is 297% (active); in assay [20] it was 506% (active).
